High-throughput results deposited in PubChem by National Center for Advancing Translational Sciences (NCATS).
Nrf2 block – blocks Nrf2 signaling; A549 ARE-Fluc reporter, luciferase luminescence, 18-24 h; Potency, µM (doses to about 46 µM), without a hit: at the top dose activity change, negative = inhibition, hits mostly inhibitors; actives 2.1% (n = 360,000); AID 504444; further: potency means the concentration at half of the fitted maximal effect; on the % scale 0 is the no-effect control and ±100 the full control effect; nearly all actives have a fitted effect of over 60% in size
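In this cell-based qHTS, ARE-driven firefly luciferase in A549 cells reports Nrf2 activity; the luminescent signal after BugLite lysis is the measured value, with a prior CellTiter-Fluor read for cell health.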
A549 viability – A549 cytotoxicity, counter-screen for Nrf2 inhibitors; A549 ARE-Fluc cells, CellTiter-Fluor viability, 18-24 h; Potency, µM (doses to about 46 µM), for the others: at the highest dose activity change, negative = cytotoxicity, hits mostly inhibitors; actives 0.16% (n = 390,000); AID 504648; further: potency means the concentration at half of the fitted maximal effect; on the % scale 0 is the no-effect control and ±100 the full control effect
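A549 ARE_Fluc cells in 5% FBS OPTI-MEM were exposed to compounds in concentration-response for 18-24 h at 37 deg C. Viability was read by CellTiter-Fluor fluorescence (Ex 405/Em 525) after 30 min, before the luciferase read.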
TCR act – activators of T cell receptors; primary human leukocytes, anti-CD3, IL-2 HTRF, 48 h; Potency, µM (doses to about 9.22 µM), for the others: at the top dose activation of IL-2 secretion, actives largely listed as activators; 330,000 tested, under 10 active; further: % of control where 0% means no effect
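Primary human leukocytes incubated 48 hr with anti-CD3 beads plus compound, without co-stimulation. Secreted IL-2 measured by HTRF (europium cryptate/d2 anti-IL-2 pair, 320 nm excitation, 665 nm emission).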
AT treatment – potential ataxia-telangiectasia treatment. Potency, µM (highest dose often 57.5 µM), for the others: at the highest dose activation, actives largely listed as activators. AID 485349. F2112 A-T fibroblasts, KAP-1 phosphorylation AlphaLISA; neocarzinostatin DNA damage 30 min before lysis. actives 0.19% (n = 320,000); further: potency means the concentration at half of the fitted maximal effect; % of control where 0% means no effect; nearly all actives have a fitted effect of over 45% in size
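hTERT-immortalized A-T patient fibroblasts (F2112), 500 cells/well in OPTI-MEM, 1% FBS, got compounds for 60 min, then NCS for 30 min at 37C. Lysates were then assayed for phospho-KAP-1 by AlphaLISA (anti-pKAP1 donor, anti-KAP1 acceptor beads), 6 hr at 25C.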
CCT modulator – changes cytosolic chaperonin activity; purified chaperonin ATPase assay, HTRF ADP detection, 30 min; activity change, % (no concentration beside the values), hits read low; actives 0.3% (n = 360,000); AID 651819; in the data active means activity change below about -30%; further: on the % scale 0 is the no-effect control and ±100 the full control effect
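TRiC at 40 or 20 nM final (batch-dependent) in 30 mM Tris pH 7.4, 100 mM KCl, 5 mM MgCl2, 1 mM DTT, with compound at single 76 uM and 10 uM ATP, 30 min at 37 deg C. ADP detected by HTRF Transcreener, 665/615 ratio.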
Nrf2 ARE act – activates Nrf2 signaling; AREc32 ARE-luciferase reporter (MCF7-derived line), luminescence, 24 h; actives 0.31% (n = 410,000); Potency, µM (top dose mostly 46.1 µM), for inactives: at the top dose activation, actives largely listed as activators; further: potency means the concentration at half of the fitted maximal effect; % of control where 0% means no effect; nearly all actives have a fitted effect of over 65% in size
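ARE-driven firefly luciferase activity in AREc32 cells measured after a 24 hr compound exposure at 37 deg C, using Steady-Glo reagent and a 30 min room-temperature hold.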
* marks the source's active call; other numbers are inactive results; ? = inconclusive; / = no result given; [ ] = dose if it differs, or a comment. Shown are actives, neighbours in structure and some others; about 2.6% of the full set was active somewhere. Unless noted, the call rests on the fitted dose curve; in most records, active means well fitted curve in the direction sought with a large enough effect; inconclusive means small, poorly fitted or top-dose-only effect, or another doubt; inactive means no such curve, though single readings can be large; an effect the other way counts as inactive or inconclusive.

SMILES	Nrf2 block	A549 viability	TCR act	AT treatment	CCT modulator	Nrf2 ARE act
CCC1CCCCN1C(=O)c1ccc2nc(Cc3ccc(OC)cc3)oc2c1 (stereo not given)	?	5.7%	0.1%	3.3%	-1.6	3.5%
CC(C)CN(C(=O)CN1C(=O)NC2(CCc3ccccc32)C1=O)C1CCS(=O)(=O)C1 (stereo not given)	0.9%	-0.5%	-7.2%	-0.1%	0.5	0.2%
O=C(Nc1cccc(NC(=O)c2cccs2)c1)c1cccnc1	0.5%	-0.7%	1.8%	-12.3%	-0.6	12.6µM*
O=c1oc2cc(O)ccc2cc1-c1nc2c(s1)CCc1ccccc1-2	-7.0%	?	8.5%[46.1 µM]	17.8µM*	1.4	6.3%
NS(=O)(=O)c1ccc(N/N=C2/CCCCC2C2CCCCC2)c([N+](=O)[O-])c1 (stereo not given)	20.6µM*	?	16.2%[46.1 µM]	-8.3%	-2.1	-2.4%
O=C(COC(=O)c1cc([N+](=O)[O-])ccc1NCCO)Nc1cccc(S(=O)(=O)N2CCCC2)c1	-21.4%	-16.7%	8.3%	-10.5%	-2.1	0.3%
Cc1ccc(Cl)cc1N1C(=O)CC(Sc2ccccc2N)C1=O (stereo not given)	/	/	/	/	-32.6*	-0.7%
Cc1ccccc1Nc1nnc(SCc2cc([N+](=O)[O-])cc3c2OCOC3)s1	25.9µM*	-0.6%	1.9%	1.2%	-2.5	0.1%
O=C(NCc1cccnc1)c1ccc(NS(=O)(=O)c2cccc([N+](=O)[O-])c2)cc1	-5.9%	0.4%	0.0%[46.1 µM]	-5.4%	-2.2	2.7%
COc1ccc(CCNC(=O)c2ccc3c(c2)N(Cc2ccc(F)cc2)C(=O)c2ccccc2S3(=O)=O)cc1OC	?	9.8%	/	/	/	4.8%
COc1ccc(CNC(=O)Cn2c(=O)c3cccn3c3ccccc32)cc1	11.6µM*	-0.4%	/	/	/	-0.4%
O=C(Nc1cccc(Br)c1)c1ccc(Cl)c(S(=O)(=O)N2CCOCC2)c1	10.3µM*	?	0.1%[46.1 µM]	/	0.0	-0.7%
NC(=S)NN=C1CCSCC1	-5.6%	4.9%	-2.9%	/	-33.5*	9.2%
Cc1ccc(C2=N/C(=C\c3ccc(F)cc3)C(=O)N2)cc1	9.0%	-1.5%	-2.4%	5.8%	-43.9*	4.9%
O=C(NN1C(=O)/C(=C/c2ccc(O)c([N+](=O)[O-])c2)SC1=S)c1ccccc1Cl	?	3.66µM*	-11.3%	-14.2%	0.1	-0.4%
COc1ccccc1-c1nc2c3ccccc3nc(=S)n2[nH]1	1.4%	-0.4%	-3.6%	-2.5%	-1.1	9.6%
Cc1cc(C)c(NC(=O)CCS(=O)(=O)c2cc3c(cc2Cl)NC(=O)CO3)c(C)c1	-1.8%	12.7%	/	/	/	-1.4%
COc1ccc(CC(=O)Nc2c(C(=O)N3CCN(c4ncccn4)CC3)oc3ccccc23)cc1	-12.1%	-2.2%	9.0%	0.4%	-68.4*	-0.8%
CCCc1cc(C(=O)Nc2ccccc2SC)no1	?	4.5%	5.3%	39.8µM*	-0.2	4.9%
COc1cc2c(cc1OC)C1Cc3ccc(OC)c(OC)c3CN1CC2 (stereo not given)	?	-0.5%	-4.6%	6.1%	0.7	0.2%
Cc1sc2ncnc(N3CCC(C(=O)Nc4ccc(Br)cc4Br)CC3)c2c1C	20.6µM*	-13.2%	2.6%	0.9%	-1.7	0.3%
Cc1ccc(C)c(NC(=O)CSc2nnc(CCNC(=O)OC(C)(C)C)o2)c1	-3.6%	13.2%	-20.4%	3.5%	1.3	-0.4%
CC1CCN(C(=O)c2[nH]cnc2C(=O)Nc2nccs2)CC1	-0.1%	1.6%	-5.5%	3.5%	-8.1	-1.0%
O=C(Nc1ccc2nsnc2c1)c1cccs1	5.5%	-5.9%	-3.7%	0.7%	-2.4	8.91µM*
O=C(O)CC(NC(=O)Cc1ccc(Cl)cc1)c1ccco1 (stereo not given)	-6.5%	2.7%	/	-3.2%	-0.6	-1.0%
SMILES	Nrf2 block	A549 viability	TCR act	AT treatment	CCT modulator	Nrf2 ARE act
Cc1cc(C(C)(C)C)oc1C(=O)N(CC(=O)NC1CCCC1)c1cccc(C(F)(F)F)c1	20.6µM*	?	0.7%	-1.3%	-0.8	0.4%
CC(=O)N1c2ccc(S(=O)(=O)NCC3CCC(C(=O)Nc4cccc(C)c4C)CC3)cc2CC1C (stereo not given)	?	7.3%	/	/	/	4.1%
Cc1cc(C)cc(-n2nnc(-c3nsc(NC(=O)c4ccccc4Cl)n3)c2C)c1	-17.1%	-1.9%	/	/	/	-0.3%
Cc1ccc(-c2csc(NC(=S)NC(=O)/C=C/c3ccco3)n2)cc1	/	?	-10.0%	3.7%	-0.1	27.0%
Cc1ccc(-c2nn(-c3ccccc3)cc2C=C2C(=O)CC(C)(C)CC2=O)cc1	?	-0.6%	-0.8%	-1.4%	-6.1	8.3%
O=C(O)c1ccc(NC2=C/C(=N/S(=O)(=O)c3ccccc3)c3ccccc3C2=O)cc1	12.4%	-13.9%	/	2.6%	-1.3	-2.7%
COc1ccccc1OCC(=O)NNC(=O)C1CCN(c2ncnc3sc(C)c(C)c23)CC1	23.1µM*	0.4%	/	18.0%	0.0	-0.3%
N#Cc1nc(-c2ccc(OCc3ccc(Cl)cc3)cc2)oc1N1CCCCC1	10.6%	2.9%	/	/	/	/
COc1ccc(S(=O)(=O)N2N=C(c3cccc(NS(C)(=O)=O)c3)CC2c2ccco2)cc1 (stereo not given)	-16.8%	-4.9%	7.0%	-4.8%	-68.9*	10.3%
COc1cc2c(cc1OC)CN(C(=S)Nc1cccc(Cl)c1C)CC2	18.4µM*	-9.0%	-3.0%	1.3%	-6.9	-0.1%
Cn1c(CN2CCCCC2)nc2cc(NC(=O)c3ccc(Cl)cc3)ccc21	5.8µM*	-4.7%	-7.0%	-1.5%	-47.6*	-0.1%
COc1ccc(C(=O)NCCn2cc(SCc3cccc(F)c3)c3ccccc32)cc1OC	23.1µM*	-16.2%	/	/	/	-0.9%
CC1=CC(C)(C)n2c(O)c(N=N)c3c(C)ccc1c32	-0.4%	2.2%	-6.2%	31.6µM*	1.4	-0.2%
Cc1cc(C)cc(NS(=O)(=O)c2ccc3[nH]cc(C(=O)NC4CCCCC4)c(=O)c3c2)c1	23.1µM*	-15.8%	/	/	/	-3.5%
Cc1ccc(Cn2c(=O)c3c(nc4n3CCN4c3cc(C)cc(C)c3)n(C)c2=O)cc1	-8.3%	-0.5%	/	/	/	0.0%
Cc1cccc(NC(=O)Nc2nnc(N3CCCCC3C)s2)c1C (stereo not given)	14.4%	-1.8%	-3.1%	3.3%	-3.1	-1.3%
COc1ccc(Cl)cc1NC(=O)c1cc2nc(-c3ccc(C)cc3)cc(C(F)(F)F)n2n1	?	-0.6%	/	/	/	-0.3%
COc1cc(O)c(CC=C(C)C)c(O)c1C(=O)CCc1ccc(O)cc1	25.9µM*	?	-1.6%	0.0%	0.9	-0.8%
CC(=O)N1CCc2cc(Br)cc(S(=O)(=O)N3CCN(c4cccc(C(F)(F)F)c4)CC3)c21	-10.8%[9.27 µM]	5.7%	/	/	/	-0.9%
CCCS(=O)(=O)c1ncc(Cl)c(C(=O)N(Cc2ccccc2)Cc2ccco2)n1	16.4µM*	?	/	/	/	?
